Source: PubChem (National Center for Advancing Translational Sciences (NCATS))
MARV entry inh: inhibitors of Marburg virus binding or cell entry; actives 1.8% (n = 300,000); Potency, µM (top dose mostly 37.8 µM), for the others: at the top dose activity change, negative = inhibition, actives largely listed as inhibitors; Marburg virus pseudotyped entry inhibition, cell reporter; calls by dose curve; tested in HEK293 cells; also: potency is read from the fitted curve at half-maximal effect; % is scaled to controls: 0 for no effect and ±100 for the full control effect
Shiga inhibitor: blocks Shiga toxin action in Vero cells. actives 9.2% (n = 290,000). AID 2315. inhibition, % at 38.7 µM. Vero cells, Shiga toxin protein synthesis inhibition reporter; in the data active = inhibition mostly above about 28%, no sharp cut-off; inactive = mostly below about 43%; also: 0% is about no effect
Lassa entry inh: blocks Lassa virus binding to or entry into cells; Lassa virus pseudotype entry inhibition, cell reporter; Potency, µM (titrated, usually from 37.9 µM), without a hit: at the highest dose activity change, negative = inhibition, usual class: inhibitors; actives 1.2% (n = 300,000); AID 540256; calls by dose curve; tested in HEK293 cells; also: potency is read from the fitted curve at half-maximal effect; % is scaled to controls: 0 for no effect and ±100 for the full control effect; nearly all actives have a fitted effect of over 50% in size
Pf growth 96h: P. falciparum growth inhibition at 96 hour, primary screen for plastid delayed-death inhibitors; P. falciparum luciferase reporter growth, 96 h; Potency, µM (series often up to 28.7 µM), for the others: at the top dose activity change, negative = inhibition, usual class: inhibitors; actives 6.9% (n = 320,000); AID 504834; also: potency is read from the fitted curve at half-maximal effect; % is scaled to controls: 0 for no effect and ±100 for the full control effect
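Compounds incubated with erythrocytes infected by luciferase-expressing P. falciparum (2% hematocrit, 0.05% parasitemia final) for 96 hours, 37 C in 5% CO2. Growth inhibition scored as decreased luciferase luminescence.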
CHX counter: counter-screen hit for Shiga toxin inhibitors, cycloheximide; cell reporter, cycloheximide protein synthesis inhibition counterscreen; max response, %; actives 12% (n = 300,000); in the data active = max response mostly above about 13%, no sharp cut-off; inactive = mostly below about 14%; also: read at 38.3 µM for the half of the compounds with a filed dose; 0% is about no effect
Pf growth 48h: P. falciparum growth inhibition at 48 hours (one generation); AID 504832; Potency, µM (series often up to 28.7 µM), for the others: at the top dose activity change, negative = inhibition, actives largely listed as inhibitors; P. falciparum luciferase growth in erythrocytes, 48 h; actives 5.9% (n = 310,000); also: potency is read from the fitted curve at half-maximal effect; % is scaled to controls: 0 for no effect and ±100 for the full control effect
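Firefly luciferase activity from engineered P. falciparum reports growth; inhibitors lower the luminescent signal. Cultures contained 2% hematocrit erythrocytes at 0.1% final parasitemia.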
Numbers without * were called inactive; [ ] = remark or other dose. An excerpt weighted towards active compounds, which were near 19% of everything screened. Unless noted, calls follow the shape of the dose curve; as a rule, active = well fitted inhibition curve with a large enough effect; inconclusive = small, poorly fitted or top-dose-only effect, or another doubt; inactive = no such curve, though single readings can be large or run the other way.

How did Cc1ccc2c(c1)C1CN(C)CCC1N2C(=O)CCCN1C(=O)c2cccc3cccc(c23)C1=O (stereo unspecified) do in these assays?
MARV entry inh: 7.9µM*; Shiga inhibitor: 14; Lassa entry inh: 7%; Pf growth 96h: 3.7µM*; CHX counter: 4; Pf growth 48h: 1.9µM*

What do the screens show for `Cn1c(=O)oc2cc(S(=O)(=O)NCCC(=O)N3CCN(c4ccccc4)CC3)ccc21`?
Shiga inhibitor: 8; Pf growth 96h: 13µM*; CHX counter: 3; Pf growth 48h: inconclusive

What do the screens show for `O=C(Oc1ccc2ccccc2c1Cl)N1CCCCCC1`?
MARV entry inh: inconclusive; Shiga inhibitor: 71*; Lassa entry inh: inconclusive; Pf growth 96h: 3.3µM*; CHX counter: 66*; Pf growth 48h: 246%

Results for CCOc1c(Br)cc(CNC2CCCCCCC2)cc1OC ?
Shiga inhibitor: 18; Pf growth 96h: 6%; CHX counter: -6; Pf growth 48h: 10µM*

What do the screens show for `Cc1ccc(C)c(N2CCN(C(=O)CCNS(=O)(=O)c3ccc4c(c3)oc(=O)n4C)CC2)c1`?
Shiga inhibitor: -2; Pf growth 96h: 1.7µM*; CHX counter: 0; Pf growth 48h: -30%

What do the screens show for `C=C1C(=O)O[C@@H]2[C@H]1[C@@H](OC(=O)/C(C)=C/C)C/C(C)=C\C(=O)/C=C(\C)[C@@H]2O`?
Shiga inhibitor: 51*; Pf growth 96h: inconclusive; CHX counter: 29*; Pf growth 48h: inconclusive

How did CCCCn1c(N)c(N(CCC)C(=O)C2CCCC2)c(=O)[nH]c1=O do in these assays?
Pf growth 96h: inconclusive; Pf growth 48h: 8%

How did CCOC(=O)N/N=C1\C[C@@H](O)[C@@H](O)[C@@H]2[C@@H]3C(=O)N(C4CCCCC4)C(=O)[C@@H]3CC[C@H]12 do in these assays?
MARV entry inh: -25%[14.2 µM]

Results for O=C1OCCN1C(=O)[C@H]1[C@H](c2ccccc2)C(c2ccccc2)=NN1c1ccccc1 ?
Shiga inhibitor: inactive; CHX counter: 4

How did CCCCc1nc2ccccc2c(=O)n1-c1ccccc1[N+](=O)[O-] do in these assays?
MARV entry inh: -13%; Shiga inhibitor: -15; Lassa entry inh: 0%; Pf growth 96h: 34%; CHX counter: 2; Pf growth 48h: inconclusive

Results for COC(=O)c1cc(=O)n(Cc2ccc(OC)cc2)c(=NCc2ccc(OC)cc2)s1 ?
MARV entry inh: inconclusive; Shiga inhibitor: -15; Lassa entry inh: 8%[46.1 µM]; Pf growth 96h: inconclusive; CHX counter: 3; Pf growth 48h: inconclusive

Results for O=C(Cc1ccccc1)N1CCC(c2ccccc2)C1 (stereo unspecified) ?
MARV entry inh: -7%; Shiga inhibitor: 80*; Lassa entry inh: 20%; Pf growth 96h: -19%; CHX counter: 28*; Pf growth 48h: 186%

What do the screens show for `CCOc1ccccc1-n1c(O)c(C=NCCCn2ccnc2)c(=O)[nH]c1=O`?
MARV entry inh: -26%; Shiga inhibitor: -5; Lassa entry inh: 3%; Pf growth 96h: 42%; CHX counter: -1; Pf growth 48h: 42%

How did O=C(C=Cc1ccccc1)Nc1cccc(C(=O)NCc2ccccc2)c1 do in these assays?
Lassa entry inh: 11%[46.1 µM]

How did O=c1cnn([C@@H]2O[C@H](CO)[C@@H](O)[C@H]2O)c(=O)[nH]1 do in these assays?
MARV entry inh: inconclusive; Shiga inhibitor: 2; Lassa entry inh: 0.092µM*; Pf growth 96h: -2%; CHX counter: -1; Pf growth 48h: 14%

Results for Cc1ccc([N+](=O)[O-])cc1S(=O)(=O)NCCc1c(C)[nH]c2c(C)cccc12 ?
MARV entry inh: 11%; Shiga inhibitor: -1; Lassa entry inh: -25%; Pf growth 96h: 9.3µM*; CHX counter: -7; Pf growth 48h: 10%

Results for COc1ccc(Nc2ncc3c(n2)CC(c2ccccc2)CC3=O)cc1 (stereo unspecified) ?
MARV entry inh: 3%; Shiga inhibitor: 18; Lassa entry inh: 0.92µM*; Pf growth 96h: inconclusive; CHX counter: 2; Pf growth 48h: inconclusive

What do the screens show for `CCOc1ccc(CN2C(=O)c3ccccc3C2C(=O)NCC2CCCO2)cc1` (stereo unspecified)?
MARV entry inh: 14%[46.1 µM]; Shiga inhibitor: 16; Lassa entry inh: inconclusive; Pf growth 96h: 2%; CHX counter: -11; Pf growth 48h: -4%

What do the screens show for `Cc1nc(-c2ccc(C(=O)N3CCCC3)cc2)cs1`?
MARV entry inh: -7%[46.1 µM]; Shiga inhibitor: 132*; Lassa entry inh: 3%; Pf growth 96h: -14%; CHX counter: 37*; Pf growth 48h: 235%

How did Clc1ccc(CO/N=C2\CCCc3nonc32)cc1 do in these assays?
MARV entry inh: inconclusive; Shiga inhibitor: 22; Lassa entry inh: inconclusive; Pf growth 96h: -10%; CHX counter: 27*; Pf growth 48h: 6%

Results for CC(C)(C)c1ccc(C(=O)Nc2ccc(NC(=O)c3ccco3)cc2)cc1 ?
MARV entry inh: -8%; Shiga inhibitor: -22; Lassa entry inh: -1%; Pf growth 96h: 10µM*; CHX counter: -1; Pf growth 48h: inconclusive

Results for CNC(=S)N/N=C/c1ccco1 ?
Shiga inhibitor: -3; Pf growth 96h: inconclusive; CHX counter: -2; Pf growth 48h: 5%

How did CCOc1ccc(CCNC(=O)COC(=O)CNC(=O)c2ccc(Br)o2)cc1OCC do in these assays?
MARV entry inh: 9%[46.1 µM]; Lassa entry inh: 9%; Pf growth 96h: 0%; Pf growth 48h: inconclusive

What do the screens show for `COc1cccc(C(=O)NCCS(=O)(=O)NCc2ccco2)c1`?
MARV entry inh: 19%[46.1 µM]; Lassa entry inh: 13%; Pf growth 96h: 66%; Pf growth 48h: 40%

Results for CSc1ccc(/C=C/C(=O)Nc2ccccc2)cc1 ?
MARV entry inh: 7.1µM*; Shiga inhibitor: 16; Lassa entry inh: inconclusive; Pf growth 96h: -105%; CHX counter: 8; Pf growth 48h: 127%

What do the screens show for `CCOC(=O)c1c(NC(=O)CSc2nnc(-c3cccnc3)o2)sc2c1CCC2`?
MARV entry inh: 14%[46.1 µM]; Shiga inhibitor: -1; Lassa entry inh: 4%; Pf growth 96h: -2%; CHX counter: -1; Pf growth 48h: 3%

How did O=C(NN=C1CCCC1)c1cccc(Br)c1 do in these assays?
MARV entry inh: inconclusive; Shiga inhibitor: 87*; Lassa entry inh: 17%; Pf growth 96h: 15%; CHX counter: 26*; Pf growth 48h: 7%

What do the screens show for `O=C(Nc1ccccn1)c1ccc(COc2ccccc2Cl)o1`?
MARV entry inh: inconclusive; Shiga inhibitor: 89*; Lassa entry inh: 16%; Pf growth 96h: 69%; CHX counter: 30*; Pf growth 48h: 121%
